# Data as given in PubChem BioAssay AID624404 (Broad Institute, 2012).
# About 710 (39%) of roughly 1,800 compounds were called active. About 28% were inconclusive and are not listed. These entries were drawn from the full list. Results with a measured potency or affinity are listed apart. A number with no mark means an inactive call.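 How the source made its calls: active means luciferase signal rise whose fitted curve crosses a set activity limit at or below the top valid tested dose; inconclusive means flat fit with 30 to 70% rise, or poor fit; inactive means signal falling, flat within 30%, or crossing above top dose.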
# Assay: reporter signal increase, D54 LucT cells – cell-based, luminescence, cherry pick, counter-screen for N-linked glycosylation inhibitor project, dose response (AID 624404);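 further: 0% = median neutral control signal and 100% = twice that signal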
# Conditions: D54 LucT luciferase reporter counterscreen, 24 h; series mostly up to 19.5 µM; activity increase (luciferase signal): at the top concentration
row,Structure (SMILES),activity increase (luciferase signal)
1,CC(Oc1ccc2c(c1)c1ccnc3c4ccccc4c(=O)n2c13)C(=O)NCCN1CCOCC1 (stereo not drawn),-14.3%
2,Oc1ccc(NCc2ccccc2OCc2ccccc2)cc1,24.2%
3,CCn1c2ccccc2c2cc(NC(=O)COC(=O)c3ccc(O)cc3)ccc21,5.23%
4,c1ccc2c(c1)c1c(c3ccccc32)CN2CCCC2C1 (stereo not drawn),0.935%
5,Cc1cc([N+](=O)[O-])ccc1Nc1nc2ccccc2n2cnnc12,0.819%
6,FC(F)(F)c1nnc2c(Sc3ccc(Cl)cc3)nc3ccccc3n12,-57%
7,Cc1nnc2c(NCCC(C)C)nc3ccccc3n12,38.9%
8,CCN(CC)CCCNc1cc(C)c(C#N)c2nc3ccccc3n12,-16.2%
9,Cc1ccc(NC(=O)c2cc(S(=O)(=O)N(C)C)ccc2N2CCCC2)cc1F,18.8%
10,COc1ccc(S(=O)(=O)Nc2c(C(=O)O)[nH]c3ccc(OC)cc23)c(OC)c1,26.5%
11,COc1cc(-c2noc(C)c2/C=C/c2ccc(OC(C)=O)cc2)cc(OC)c1OC,11.2%
12,COc1cc(NC(=O)c2cc(-c3ccccc3)nc3c2cnn3C(C)C)cc(OC)c1OC,-29.9%
13,NC(=O)c1cccc(Nc2nc(C(N)CCc3ccccc3)cs2)n1 (stereo not drawn),7.8%
14,CCOC(=O)C1CCN(S(=O)(=O)Cc2ccccc2)CC1,46%
15,O=C1CCCC2=C1C(c1ccco1)Nc1ccc(C(=O)c3ccccc3)cc1N2 (stereo not drawn),41.2%
16,CCCn1c2ccccc2c2cnn(CC(=O)NC3CCCC(C)C3C)c(=O)c21 (stereo not drawn),-3.18%
17,COc1ccc(OC)c(N(CC(=O)Nc2cccnc2)S(=O)(=O)c2ccc(C)cc2)c1,4.3%
18,CCOc1ccccc1NC(=O)CN(c1ccc(OC)cc1)S(=O)(=O)c1c(C)noc1C,52.5%
19,COc1ccc(N(CC(=O)Nc2cc(Cl)ccc2OC)S(=O)(=O)c2c(C)noc2C)cc1,-20.4%
20,CN(C)Cc1c(O)ccc2c1O/C(=C\C=C\c1ccccc1)C2=O,31.8%

row,Structure (SMILES),activity increase (luciferase signal)
1,O=C(CCl)N1CCCC1c1ccc2c(c1)OCCO2 (stereo not drawn),-11.8%
2,CC(C)C(=O)Nc1ccc(C(=O)N/N=C/c2cc(Br)cc(Br)c2O)cc1,11.7%
3,COc1ccc(/C=N/NC(=O)c2ccc(COc3ccccc3Cl)o2)c(OC)c1C,27.4%
4,Cc1cc2nnc(SCC(=O)NCc3cccs3)n2c2ccccc12,45.3%
5,CNC(=O)c1cccc2nc3ccccc3nc12,-11.8%
6,CCOC(=O)c1ccc(Oc2cc(C)nc(SC)n2)cc1,-2.48%
7,Cc1cc(C)c(C)c(OC(=O)c2sc(Cl)nc2C)c1,-28.2%
8,CCOC(=O)c1ccc(N=c2sc(C(=O)OC)cc(=O)n2Cc2ccco2)cc1,-0.7%
9,CCn1cc([N+](=O)[O-])c(C(=O)Nc2nc(-c3ccc(C)c(C)c3)c(C)s2)n1,-9.26%
10,COc1cccc(Oc2ccc(C(F)(F)F)cc2NC(=O)CN2C(=O)NC3(CCCC3)C2=O)c1,19.9%
11,COC(=O)c1cc(OC)c(OC)cc1NC(=S)NC(=O)c1ccco1,17.6%
12,c1ccc(CNc2nc(NCCc3ccncc3)c3sccc3n2)cc1,-4.58%
13,Cc1cc(NCCCN(C)C)n2c(nc3ccccc32)c1C#N,-10.7%
14,CN(C)CCCNc1c2c(nc3ccccc13)CCC2,0%
15,CN(C)CCOc1nc(-c2ccccc2)nc2c1oc1ccccc12,14.3%
16,CCN(CC)CCCNc1nc2ccccc2c2nc(-c3ccncc3)nn12,-2.43%
17,O=C(CSc1ncnc2nc[nH]c12)c1ccc([N+](=O)[O-])cc1,-6.76%
18,COc1cc(COCC(O)CN2CCN(CCN3C(=O)c4cccc5cccc(c45)C3=O)CC2)cc(OC)c1OC (stereo not drawn),-1.72%
19,COc1cc(C(=O)OCC(=O)c2cc(C)n(C)c2C)cc(OC)c1OC,13.5%
20,C=CCOc1ccc2nc(NC(=O)OC)[nH]c2c1,11.3%

row,Structure (SMILES),activity increase (luciferase signal)
1,Cc1noc2ncnc(Sc3ccccc3Cl)c12,39.8%
2,CCc1nn2c(N(C)CCO)cc(C)nc2c1-c1ccc(F)cc1,3.57%
3,OC1CCCN(Cc2c3ccccc3cc3ccccc23)C1 (stereo not drawn),36%
4,CCOC(=O)c1cnc2c(C)cc(C)cc2c1NCCCN1CCOCC1,34.1%
5,CN(C)CCNC(=O)c1cccc2nc3c(ccc4ccccc43)nc12,34.8%
6,CCOC(=O)c1cc2sccc2n1CC(=O)N1CCc2ccccc21,38.1%
7,COc1cc(-c2noc(C)c2/C=C/c2ccc(N)cc2)cc(OC)c1OC,4.57%
8,Cc1ccc(Nc2nnc(SCC(=O)Nc3ncc(S(=O)(=O)c4ccc([N+](=O)[O-])cc4)s3)s2)cc1,35.6%
9,CCOC(=O)c1c(C)oc2c(F)c(F)c(F)c(F)c2c1=O,-70.7%
10,CNc1ccc(Br)cc(C(=O)/C=C/c2cccc(OC)c2OC)c1=O,17.9%
11,CCOc1ccc2c(c1)C(=NNC(=O)c1ccncc1)c1cc(OCC)ccc1-2,-20.8%
12,COC(=O)c1ccc2c(=O)n(Cc3ccco3)c(SCC(=O)Nc3cc(C)on3)nc2c1,-15.7%
13,COc1ccc(C(=O)CSc2nn3c(=O)c(C(C)(C)C)nnc3s2)cc1,22.2%
14,CCN(CC)C(=O)CSc1nc2c(sc(=S)n2-c2ccccc2)c(=O)n1Cc1ccco1,-39.3%
15,CCOC(=O)c1ccc(/C=C2/C=C(c3ccccc3)N(c3ccc(Cl)c(C(=O)O)c3)C2=O)cc1,-17%
16,Cn1c(N)c(C(=O)COC(=O)c2cc(S(=O)(=O)N3CCOCC3)ccc2F)c(=O)n(C)c1=O,4.76%
17,Cc1ccc(Cl)cc1N1CCN(S(=O)(=O)c2ccc(-c3ccc(=O)[nH]n3)o2)CC1,30.2%
18,CCCn1c(=N)n(CC(=O)c2ccc([N+](=O)[O-])cc2)c2ccccc21,58.5%
